Holding throughout (conditions): mRNA level, 48 h; actives raise or lower the signal
Read-out in one assay: MYC, MYC (gene 4609)
As to the kind of experiment: LTEA_HepaRG_MYC: Life Technologies and Expression Analysis (LTEA) Assay for MYC using HepaRG (AID 2283518). The method, boiled down: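 HepaRG, ~100,000 cells/well, collagen I; 48 h plating; serum-free induction medium; 48 h dosing, duplicate, 100 uM top, half-log, 0.5% DMSO; total RNA → qRT-PCR MYC; gain/loss fit vs DMSO.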

Read-out in assay [1]: Paternally Expressed 10 (PEG10), PEG10 (gene 23089)
The assay is described as follows: LTEA_HepaRG_PEG10: Life Technologies and Expression Analysis (LTEA) Assay for Paternally Expressed 10 (PEG10) using HepaRG (AID 2283520). The method, boiled down: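 HepaRG, 48 h post-plating → serum-free induction medium → 48 h chemical exposure (duplicate, 8-pt, max 100 uM, half-log, 0.5% DMSO) → lysis in RLT → TaqMan qRT-PCR for PEG10, ACTB/GAPDH/POLR2A normalisation.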

Read-out in assay [2]: Nuclear factor NF-kappa-B p105 subunit (Homo sapiens) (UniProt P19838)
As to the kind of experiment: LTEA_HepaRG_NFKB1: Life Technologies and Expression Analysis (LTEA) Assay for Nuclear Factor Kappa B Subunit 1 (NFKB1) using HepaRG (AID 2283521).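 Note: differentiated human HepaRG liver cells in serum-free induction medium.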 The method, boiled down: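 NFKB1 transcript was measured by TaqMan qRT-PCR on Fluidigm arrays, normalised to three housekeeping genes and fitted in both directions against 0.5% DMSO. HepaRG cells were dosed in duplicate for 48 h in serum-free induction medium, eight half-log steps from 100 uM.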

Read-out in assay [3]: Protein phosphatase 2A (PPP2R4), PTPA (gene 5524)
The assay is described as follows: LTEA_HepaRG_PPP2R4: Life Technologies and Expression Analysis (LTEA) Assay for Protein phosphatase 2A (PPP2R4) using HepaRG (AID 2283522). The essentials: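 Readout is PPP2R4 transcript level by microfluidic qRT-PCR after 48 h chemical treatment of human HepaRG liver cells. Concentrations spanned 100 uM downward in half-log steps; gain or loss of signal was fitted relative to DMSO.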

Read-out in assay [4]: Phosphatase and tensin (PTEN), PTEN (gene 5728)
As to the kind of experiment: LTEA_HepaRG_PTEN: Life Technologies and Expression Analysis (LTEA) Assay for Phosphatase and tensin (PTEN) using HepaRG (AID 2283523). The method, boiled down: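 Read-out is PTEN transcript level by multiplexed TaqMan qRT-PCR after 48 h chemical treatment of human HepaRG cultures in serum-free induction medium. Concentrations spanned 100 uM downward in half-log steps, 0.5% DMSO throughout; activity fitted in both directions against vehicle.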

Read-out in assay [5]: solute carrier (SLC22A1), SLC22A1 (gene 6580)
The assay is described as follows: LTEA_HepaRG_SLC22A1: Life Technologies and Expression Analysis (LTEA) Assay for solute carrier (SLC22A1) using HepaRG (AID 2283524).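 For AC50: differentiated human HepaRG liver cells in serum-free induction medium.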 The essentials: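 HepaRG (human liver line), 48 h dosing in serum-free induction medium; 8 conc., half-log down from 100 uM, 0.5% DMSO vehicle, duplicates. Endpoint: SLC22A1 mRNA, qRT-PCR, housekeeping-normalized; gain/loss fit vs DMSO.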

Read-out in assay [6]: Pyruvate Dehydrogenase Kinase 4 (PDK4), PDK4 (gene 5166)
The assay is described as follows: LTEA_HepaRG_PDK4: Life Technologies and Expression Analysis (LTEA) Assay for Pyruvate Dehydrogenase Kinase 4 (PDK4) using HepaRG (AID 2283525). The essentials: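 In this multiplexed human HepaRG expression assay, cells are treated 48 h with test chemicals across an eight-point range starting at 100 uM. PDK4 mRNA changes, normalized to ACTB/GAPDH/POLR2A, are fitted in both directions relative to vehicle.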

Read-out in assay [7]: NAD(P)H dehydrogenase [quinone] 1 (NQO1), NQO1 (gene 1728)
As to the kind of experiment: LTEA_HepaRG_NQO1: Life Technologies and Expression Analysis (LTEA) Assay for NAD(P)H dehydrogenase [quinone] 1 (NQO1) using HepaRG (AID 2283526). The essentials: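 HepaRG, 48 h post-plating → serum-free induction medium → test chemical 48 h (duplicate, 100 uM top, half-log x8, 0.5% DMSO) → RNA isolation → qRT-PCR, ACTB/GAPDH/POLR2A normalization; bidirectional curve fit vs DMSO baseline.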

Read-out in assay [8]: Nuclear factor erythroid 2-related factor 2 (Homo sapiens) (UniProt Q16236)
As to the kind of experiment: LTEA_HepaRG_NFE2L2: Life Technologies and Expression Analysis (LTEA) Assay for Nuclear factor erythroid 2-related factor 2 (NFE2L2) Transcription Factor using HepaRG (AID 2283527). The method, boiled down: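 Transcript level of NFE2L2 is the read-out, measured by microfluidic TaqMan qRT-PCR and normalized to three housekeeping genes. Human HepaRG cultures received test chemical for 48 h at up to 100 uM in half-log steps. Gain or loss of signal is fitted relative to 0.5% DMSO.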

Read-out in assay [9]: succinate dehydrogenase complex iron sulfur subunit B (SDHB), SDHB (gene 6390)
As to the kind of experiment: LTEA_HepaRG_SDHB: Life Technologies and Expression Analysis (LTEA) Assay for succinate dehydrogenase complex iron sulfur subunit B (SDHB) using HepaRG (AID 2283528). The essentials: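 SDHB transcript level read by TaqMan qRT-PCR, housekeeping-normalised (ACTB, GAPDH, POLR2A), after 48 h chemical treatment of plated HepaRG cells; eight concentrations top 100 uM, half-log steps, 0.5% DMSO, duplicates; fitted both directions against DMSO.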

Read-out in assay [10]: Signal transducer and activator of transcription 3 (Homo sapiens) (UniProt P40763)
As to the kind of experiment: LTEA_HepaRG_STAT3: Life Technologies and Expression Analysis (LTEA) Assay for Signal transducer and activator of transcription (STAT3) using HepaRG (AID 2283529). The essentials:
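Read-out is STAT3 mRNA level by qRT-PCR, normalized to three housekeeping genes, in human HepaRG liver cells treated for 48 h. Concentrations ran from 100 uM downward in half-log steps; curves were fitted for gain or loss relative to 0.5% DMSO.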

Read-out in assay [11]: solute carrier (SLCO1B1), SLCO1B1 (gene 10599)
As to the kind of experiment: LTEA_HepaRG_SLCO1B1: Life Technologies and Expression Analysis (LTEA) Assay for solute carrier (SLCO1B1) using HepaRG (AID 2283530). The essentials:
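HepaRG, serum-free induction medium, 48 h dosing, 8-pt half-log from 100 uM, 0.5% DMSO vehicle, duplicates. Readout: SLCO1B1 mRNA, qRT-PCR, ACTB/GAPDH/POLR2A normalization; up or down fit vs DMSO.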

Read-out in assay [12]: sulfotransferase 2A1 (SULT2A1), SULT2A1 (gene 6822)
The assay is described as follows: LTEA_HepaRG_SULT2A1: Life Technologies and Expression Analysis (LTEA) Assay for sulfotransferase 2A1 (SULT2A1) using HepaRG (AID 2283531). The essentials:
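Transcript levels of SULT2A1, quantified by qRT-PCR and normalized to three housekeeping genes, serve as the readout. Human HepaRG cultures receive test chemicals for 48 h at up to 100 uM in half-log steps, with 0.5% DMSO vehicle.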

Read-out in assay [13]: Transforming Growth Factor (TGFA), TGFA (gene 7039)
The assay is described as follows: LTEA_HepaRG_TGFA: Life Technologies and Expression Analysis (LTEA) Assay for Transforming Growth Factor (TGFA) using HepaRG (AID 2283532). The method, boiled down:
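HepaRG (human liver line), 48 h exposure, 8 conc. half-log down from 100 uM, 0.5% DMSO vehicle, duplicates; serum-free induction medium. TGFA mRNA by TaqMan qRT-PCR, ACTB/GAPDH/POLR2A normalization; gain/loss fit vs DMSO.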

Read-out in assay [14]: Transforming Growth Factor (TGFB1), TGFB1 (gene 7040)
As to the kind of experiment: LTEA_HepaRG_TGFB1: Life Technologies and Expression Analysis (LTEA) Assay for Transforming Growth Factor (TGFB1) Transporter using HepaRG (AID 2283533). The method, boiled down:
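HepaRG, 48 h post-plating, switched to serum-free induction medium; chemicals 100 uM top, half-log, 8 pts, 0.5% DMSO, dup; 48 h exposure; RNA → Fluidigm TaqMan qRT-PCR; norm ACTB/GAPDH/POLR2A; bidirectional fit vs DMSO.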

Read-out in another assay: TIMP1, TIMP1 (gene 7076)
As to the kind of experiment: LTEA_HepaRG_TIMP1: Life Technologies and Expression Analysis (LTEA) Assay for TIMP1 using HepaRG (AID 2283534).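 Note: TaqMan qRT-PCR signal normalized to ACTB GAPDH and POLR2A housekeeping genes.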 The method, boiled down:
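Readout is TIMP1 mRNA level measured by qRT-PCR and normalized to three housekeeping genes. Human HepaRG cells were treated for 48 h in duplicate at eight concentrations up to 100 uM (0.5% DMSO); gain or loss fitted against DMSO.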

Read-out in assay [15]: Tumor necrosis factor receptor 1 (TNFRSF1A), TNFRSF1A (gene 7132)
The assay is described as follows: LTEA_HepaRG_TNFRSF1A: Life Technologies and Expression Analysis (LTEA) Assay for Tumor necrosis factor receptor 1 (TNFRSF1A) using HepaRG (AID 2283535). The essentials: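 Read-out is TNFRSF1A transcript level by TaqMan qRT-PCR, normalized to three housekeeping genes, scored as gain or loss of signal versus 0.5% DMSO. Human HepaRG cells received test chemicals for 48 h at up to 100 uM (half-log series).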

Read-out in assay [16]: Thyroid Hormone Responsive (THRSP), THRSP (gene 7069)
As to the kind of experiment: LTEA_HepaRG_THRSP: Life Technologies and Expression Analysis (LTEA) Assay for Thyroid Hormone Responsive (THRSP) using HepaRG (AID 2283536). The essentials: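 mRNA induction or loss relative to 0.5% DMSO vehicle was fitted bidirectionally across an eight-point curve whose highest exposure was 100 uM. Human HepaRG liver cells received chemicals in duplicate over 48 h before RNA extraction.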

Read-out in assay [17]: Cellular tumor antigen p53 (Homo sapiens) (UniProt P04637)
As to the kind of experiment: LTEA_HepaRG_TP53: Life Technologies and Expression Analysis (LTEA) Assay for Tumor Protein P53 (TP53) using HepaRG (AID 2283537). The essentials: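 TP53 transcript measured by qRT-PCR, normalized to three housekeeping genes, after 48 h treatment of human HepaRG cultures with chemicals from 100 uM downward in half-log steps (0.5% DMSO vehicle, serum-free induction medium). Up- or down-regulation fitted against DMSO.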

The AC50 is the midpoint of the concentration-response curve, whichever way the signal moves.

Structures are written as SMILES. Calls of active or inactive are those of the source. Rule for the calls: active = hit-call score of the fitted dose curve at least 0.9, where 1 is the maximum; inactive = score below 0.9.

Sequence of Cellular tumor antigen p53 (Homo sapiens) (P04637 whole entry, looked up): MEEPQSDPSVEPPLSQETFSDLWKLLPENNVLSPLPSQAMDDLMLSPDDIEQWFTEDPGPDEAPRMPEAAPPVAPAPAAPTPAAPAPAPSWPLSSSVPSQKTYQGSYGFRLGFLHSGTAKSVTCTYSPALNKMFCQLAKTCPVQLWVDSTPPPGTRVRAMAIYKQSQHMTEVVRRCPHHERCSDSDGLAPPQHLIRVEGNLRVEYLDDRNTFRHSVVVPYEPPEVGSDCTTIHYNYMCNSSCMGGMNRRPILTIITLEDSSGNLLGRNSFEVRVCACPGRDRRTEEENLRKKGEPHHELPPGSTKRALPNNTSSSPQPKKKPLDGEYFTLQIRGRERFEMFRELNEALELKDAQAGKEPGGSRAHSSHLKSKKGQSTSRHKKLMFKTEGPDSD
Sequence of Signal transducer and activator of transcription 3 (Homo sapiens) (P40763 whole entry, looked up): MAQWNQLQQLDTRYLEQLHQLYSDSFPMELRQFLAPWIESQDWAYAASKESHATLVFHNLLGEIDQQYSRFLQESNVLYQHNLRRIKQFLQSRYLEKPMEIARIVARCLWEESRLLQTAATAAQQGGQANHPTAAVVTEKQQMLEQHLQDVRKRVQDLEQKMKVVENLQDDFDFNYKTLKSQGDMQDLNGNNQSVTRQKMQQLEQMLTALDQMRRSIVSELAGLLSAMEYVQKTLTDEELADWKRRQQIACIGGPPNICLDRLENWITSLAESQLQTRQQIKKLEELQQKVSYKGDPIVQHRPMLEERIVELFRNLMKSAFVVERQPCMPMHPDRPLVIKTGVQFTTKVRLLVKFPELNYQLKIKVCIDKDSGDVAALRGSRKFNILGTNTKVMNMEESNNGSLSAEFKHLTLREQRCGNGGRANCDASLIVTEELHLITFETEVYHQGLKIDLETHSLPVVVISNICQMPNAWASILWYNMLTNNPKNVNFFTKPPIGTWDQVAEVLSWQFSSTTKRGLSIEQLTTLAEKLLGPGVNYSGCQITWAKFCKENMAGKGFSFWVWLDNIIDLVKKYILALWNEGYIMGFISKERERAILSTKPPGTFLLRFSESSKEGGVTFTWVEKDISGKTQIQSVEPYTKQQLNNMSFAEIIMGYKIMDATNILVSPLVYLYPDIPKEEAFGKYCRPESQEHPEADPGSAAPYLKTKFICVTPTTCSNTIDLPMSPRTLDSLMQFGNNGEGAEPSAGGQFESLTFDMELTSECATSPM
Sequence of Nuclear factor erythroid 2-related factor 2 (Homo sapiens) (Q16236 whole entry, looked up): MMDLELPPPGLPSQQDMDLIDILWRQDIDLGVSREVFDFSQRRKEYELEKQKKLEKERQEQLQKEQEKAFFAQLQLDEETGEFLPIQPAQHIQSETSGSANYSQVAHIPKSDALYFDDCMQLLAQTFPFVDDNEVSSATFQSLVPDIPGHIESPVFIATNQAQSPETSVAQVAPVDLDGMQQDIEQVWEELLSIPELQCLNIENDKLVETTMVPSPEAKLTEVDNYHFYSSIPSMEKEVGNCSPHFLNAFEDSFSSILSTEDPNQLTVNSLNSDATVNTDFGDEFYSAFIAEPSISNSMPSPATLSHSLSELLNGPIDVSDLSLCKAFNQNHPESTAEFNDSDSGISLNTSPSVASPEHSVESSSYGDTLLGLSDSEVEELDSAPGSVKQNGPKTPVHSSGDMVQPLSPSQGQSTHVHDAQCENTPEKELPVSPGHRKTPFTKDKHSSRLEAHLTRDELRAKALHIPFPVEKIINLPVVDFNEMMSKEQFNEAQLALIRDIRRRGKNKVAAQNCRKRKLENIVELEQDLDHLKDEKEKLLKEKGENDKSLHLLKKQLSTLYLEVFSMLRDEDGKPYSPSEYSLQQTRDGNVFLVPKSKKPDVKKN
Sequence of Nuclear factor NF-kappa-B p105 subunit (Homo sapiens) (P19838 whole entry, looked up): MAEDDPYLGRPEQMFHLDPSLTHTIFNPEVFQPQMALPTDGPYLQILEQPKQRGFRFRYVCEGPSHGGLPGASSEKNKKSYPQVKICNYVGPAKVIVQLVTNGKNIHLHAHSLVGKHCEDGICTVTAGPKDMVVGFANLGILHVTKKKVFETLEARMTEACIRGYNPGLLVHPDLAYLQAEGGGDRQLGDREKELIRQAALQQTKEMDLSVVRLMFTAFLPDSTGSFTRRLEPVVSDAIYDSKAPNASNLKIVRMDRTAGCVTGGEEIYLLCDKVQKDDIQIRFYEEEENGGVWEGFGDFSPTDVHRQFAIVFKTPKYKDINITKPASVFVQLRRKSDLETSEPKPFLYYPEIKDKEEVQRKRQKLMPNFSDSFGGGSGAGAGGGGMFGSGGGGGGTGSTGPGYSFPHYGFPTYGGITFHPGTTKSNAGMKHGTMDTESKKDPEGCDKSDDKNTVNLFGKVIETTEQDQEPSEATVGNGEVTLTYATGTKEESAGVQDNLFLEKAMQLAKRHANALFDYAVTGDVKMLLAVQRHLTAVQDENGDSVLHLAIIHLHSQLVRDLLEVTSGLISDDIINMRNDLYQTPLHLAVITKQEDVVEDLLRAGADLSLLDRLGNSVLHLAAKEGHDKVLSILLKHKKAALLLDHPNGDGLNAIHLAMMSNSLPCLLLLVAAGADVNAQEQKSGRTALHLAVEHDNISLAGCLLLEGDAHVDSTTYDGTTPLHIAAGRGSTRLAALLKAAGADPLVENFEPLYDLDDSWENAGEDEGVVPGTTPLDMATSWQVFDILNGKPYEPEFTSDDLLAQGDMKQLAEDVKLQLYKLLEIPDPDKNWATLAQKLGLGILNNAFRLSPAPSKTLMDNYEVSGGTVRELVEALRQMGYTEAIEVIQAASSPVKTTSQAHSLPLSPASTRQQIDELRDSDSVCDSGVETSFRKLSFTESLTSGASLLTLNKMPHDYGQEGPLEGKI

`Oc1ccc(O)cc1`: the outcome with MYC, MYC (gene 4609) is “inactive”; in [1], “inactive”; in assay [2], “inactive”; in assay [3], “inactive”; in assay [4], “inactive”; in assay [5], “inactive”. Moreover, the compound was classed as inactive in assay [6], in assay [7], in [8], in assay [9], in assay [10] and in [11]. Further, the outcome in [12] is “inactive”; in [13] it was “inactive”; in assay [14], “inactive”; with TIMP1, TIMP1 (gene 7076) it was “inactive”; in assay [15], “inactive”; in [16] it was “inactive”. Further, in assay [17], the call was inactive.
On to `C=CCc1ccc(OC)c(OC)c1`, for which the outcome in the assay with MYC, MYC (gene 4609) was “inactive”; in assay [1] it was “inactive”; in assay [2], “inactive”; in assay [3], “inactive”; in assay [5], “inactive”; in assay [6] it was “inactive”. The compound was classed as inactive in [7], in assay [8], in [9], in assay [10], in [12] and in [14]. In addition, the compound was classed as inactive in [15], in assay [16] and in [17]. In addition, the AC50 in assay [4] was 0.0454 µM (active); in [11], 0.315 µM (active); in assay [13], 9.92 µM (active).
With `CC1=C(C)S(=O)(=O)CCS1(=O)=O`, the half-maximal activity concentration (AC50) with MYC, MYC (gene 4609) was 72.6 µM (active); in assay [3], 74.4 µM (active); in [5] it was 82.1 µM (active); in [6] it was 62 µM (active); in [8] it was 65.7 µM (active); in [11], 88.2 µM (active). The values for the AC50 in assay [13], in assay [16] and in [17] were 50 µM (active), 80 µM (active) and 50 µM (active), respectively. Moreover, the compound was called inactive in assay [1], in assay [2], in assay [4], in [7], in assay [9] and in [10]. In addition, the compound was classed as inactive in assay [12], in assay [14] and in [15].
For `CC(=O)S[C@H](C(=O)N[C@H]1Cc2ccccc2[C@H]2CCC[C@@H](C(=O)O)N2C1=O)C(C)C`, the outcome in the assay with MYC, MYC (gene 4609) is “inactive”; in assay [1], “inactive”; in assay [2], “inactive”; in assay [3], “inactive”; in assay [4], “inactive”; in assay [5], “inactive”. In addition, the outcome in assay [6], in [7], in assay [8], in [9], in assay [10] and in assay [11] was inactive. Further, the outcome in assay [12], in [13], in [14], in [15], in assay [16] and in assay [17] was inactive.
